# Laboratory results as given in PubChem BioAssay.
# Active and inactive are the calls of the source.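 How the source made its calls, unless noted: active means compounds lowering colon cancer cell viability after pretreatment blocking the GSK3B kinase; inactive means the rest.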
# What was measured:
# [1] = stimulators of nuclear beta-catenin in C2C12, primary screen, imaging, WNT3A-conditioned medium, mouse C2C12, NPC library (AID 1117326; in the data active means nuclear beta-catenin stimulation mostly above about 4.2%, no sharp cut-off; inactive means mostly below about 10%; further: reference of the scale not given here); details: stronger effect = higher value
# [2] = stimulators of insulin release from INS-1E, primary screen, cell-based, 5 mM glucose, NPC library (AID 1117329;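 active means compound raises insulin release from rat beta cells at 5 mM glucose, no numeric limit stated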; further: reference of the scale not given here); details: rat INS-1E insulin secretion, at 10 µM, stronger effect = higher value
# [3] = growth inhibition of GSK3B-pretreated HCT116 cells – cell-based, CellTiter-Glo, 0.2 to 20 µM (AID 1117336); details: HCT116 viability after GSK3B inhibitor, at 20 µM, stronger effect = higher value
# [4] = inhibition of endothelial tube formation, primary screen, imaging, VEGF stimulated, CD31 staining, tube area, NPC library (AID 1117340;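 active means compound that reduces growth-factor-driven endothelial tube area in a mixed cell culture, no cutoff stated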); details: VEGF-stimulated ADSC/ECFC co-culture, at 10 µM, stronger effect = higher value
# [5] = glucagon-like peptide 1 release enhancers, primary assay, NCI-H716 cell line, NPC library (AID 1117341;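 active means compound raises GLP1 secretion from the human gut endocrine cells, with no numeric limit stated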; further: reference of the scale not given here); details: NCI-H716 cells, at 10 µM, stronger effect = higher value
# [6] = HCT116 colon cancer cell growth inhibition, primary screen, CellTiter-Glo luminescence, NPC library (AID 1117342;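 active means compounds that lower survival of HCT116 colon cancer cells in the luminescence readout, no numeric limit stated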); details: at 20 µM (top of the series)
# [7] = CellTiter-Glo luminescent readout of SW480 viability loss, NPC library primary (AID 1117343;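 active means compounds that lower viability of the colon cancer cells in the luminescence readout, with no numeric limit stated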); details: CellTiter-Glo luminescence; at 20 µM (top of the series)
# [8] = decreased DLD-1 cellular survival, CellTiter-Glo luminescent readout, NPC compound collection, primary HTS (AID 1117346;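 active means compounds that lower survival of DLD-1 colon cancer cells in the luminescence readout, no cutoff given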); details: DLD-1 viability, CellTiter-Glo luminescence; at 20 µM (top of the series)
Compound,nuclear beta-catenin stimulation ([1]; at 10 µM),"nuclear beta-catenin stimulation ([1]; stimulation, at 2 µM) [%]",insulin secretion stimulation [2],viability decrease [3],tube area decrease [4],GLP1 secretion stimulation [5],inhibition of viability [6],viability decrease (inhibition) [7],viability decrease (inhibition) [8]
CC(=O)OC[C@H]1O[C@@H](n2ncc(=O)[nH]c2=O)[C@H](OC(C)=O)[C@@H]1OC(C)=O,14% (inactive),2.3,1.7% (inactive),47.3% (active),47.8% (active),-0.6% (inactive),16.2% (inactive),26% (inactive),-5.9% (inactive)
CC1CN(c2cc3c(cc2F)c(=O)c(C(=O)O)cn3-c2ccc(F)cc2F)CCN1 (centres undefined),-0.4% (inactive),0,2.1% (inactive),8.7% (inactive),5.5% (inactive),-0.9% (inactive),10.7% (inactive),16.6% (inactive),-0.2% (inactive)
CCOC(=O)C(=O)c1csc(NC=O)n1,-0.7% (inactive),-0.8,2.4% (inactive),-15.5% (inactive),-9.4% (inactive),-2% (inactive),1.1% (inactive),-10.2% (inactive),7.8% (inactive)
O=C1CC(c2ccc(Cl)cc2)CC(=O)N1,-1.1% (inactive),-2.3,1.8% (inactive),2.1% (inactive),-4.2% (active),3.8% (inactive),20.4% (inactive),-4.9% (inactive),6.7% (inactive)
CC(=O)/C=C/C=C1/C2CCC(C2)C1(C)C (centres undefined),1.2% (inactive),3.3,0.6% (inactive),-80% (inactive),-0.7% (inactive),0.1% (inactive),-1.1% (inactive),27% (inactive),-15.2% (inactive)
CNc1c2c(nn1C)CCCC2,0.2% (inactive),0.4,0% (inactive),-3.4% (inactive),16.1% (inactive),0% (inactive),-4.2% (inactive),-2.2% (inactive),0.1% (inactive)
CC(C)(C)c1nnc(NS(=O)(=O)c2ccc(N)cc2)s1,0.1% (inactive),-1.2,3.45% (inactive),7.2% (inactive),-5.2% (inactive),0.7% (inactive),-2.9% (inactive),54.4% (active),-5.4% (inactive)
CC(CCc1ccc2c(c1)OCO2)NN (centres undefined),0.2% (inactive),0.2,-2.2% (inactive),57.8% (active),23.7% (inactive),2.3% (inactive),84.6% (active),97.6% (active),17.7% (inactive)
CC1(C)OC[C@@H](COC(=O)CCc2ccc(OC[C@@H](O)CNCCNC(=O)N3CCOCC3)cc2)O1,0.8% (inactive),1.1,4% (inactive),-3.9% (inactive),-22.2% (inactive),0.6% (inactive),8% (inactive),33.8% (inactive),44% (inactive)
CCOC(=O)Oc1ccc(CCNC(=O)[C@H](CCSC)NC(C)=O)cc1OC(=O)OCC,-0.7% (inactive),1.3,-1.6% (inactive),41% (inactive),1.3% (inactive),-1.1% (inactive),2.33% (inactive),14.7% (inactive),18.4% (inactive)
CN1CCN(N)CC1,1.1% (inactive),0.7,1.5% (inactive),-1.2% (inactive),-7.3% (inactive),0.5% (inactive),0.1% (inactive),-13.8% (inactive),10.2% (inactive)
CC12CCC(C[N+](C)(CCC[N+](C)(C)C)C1)C2(C)C (centres undefined),-0.5% (inactive),0,-2.5% (inactive),-7.9% (inactive),-11.3% (inactive),-3.2% (inactive),-7.3% (inactive),7.3% (inactive),-4% (inactive)
O[C@@H]1CO[C@H]2[C@@H]1OC[C@@H]2O,1% (inactive),1,-2% (inactive),2.15% (inactive),16.5% (inactive),1.1% (inactive),-9.1% (inactive),51.8% (active),-4.4% (inactive)
COCCc1ccc(OCC2CO2)cc1 (centres undefined),0.9% (inactive),0.3,0.8% (inactive),-8% (inactive),-12.7% (inactive),0.8% (inactive),-0.6% (inactive),14.3% (inactive),3.3% (inactive)
CCOC(=O)c1c(N)sc2c1CCN(Cc1ccccc1)C2,0.4% (inactive),0.3,-0.1% (inactive),21.9% (inactive),33.8% (inactive),0.5% (inactive),47.3% (inactive),84.1% (active),31.8% (active)
Cc1ccccc1C(=O)Nc1ccc(C(=O)N2CCCC(N(C)C)c3ccccc32)cc1 (centres undefined),58.3% (active),30,2.4% (inactive),18.9% (inactive),59.2% (active),2.1% (inactive),80.2% (active),80.2% (active),59% (active)
